Screening data deposited in PubChem BioAssay by The Scripps Research Institute Molecular Screening Center.
DAX1 inh-1: blocks DAX1 repression of SF-1 activated StAR promoter; HEK293T StAR-luciferase reporter, SF-1/DAX-1 repression relief; inhibition, % at 6.8 µM; actives 1.1% (n = 370,000); AID 652010;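 active = inhibition above the mean over all tested compounds plus 3 SD, cut at about 3.6% in these data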;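 also: higher inhibition means more luminescence from relief of DAX-1 repression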
DAX1 inh-2: inhibits human nuclear receptor DAX1. actives 0.99% (n = 340,000). HEK293 Gal4-DAX1 luciferase reporter, luminescence. inhibition, % at 6.75 µM. AID 504766. P51843;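 active = inhibition above the mean over all tested compounds plus 3 SD, cut at about 4.2% in these data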;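 also: inhibition shows as a rise in luminescence from relieved DAX1 repression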
Target sequence (P51843 207-470 limits assumed): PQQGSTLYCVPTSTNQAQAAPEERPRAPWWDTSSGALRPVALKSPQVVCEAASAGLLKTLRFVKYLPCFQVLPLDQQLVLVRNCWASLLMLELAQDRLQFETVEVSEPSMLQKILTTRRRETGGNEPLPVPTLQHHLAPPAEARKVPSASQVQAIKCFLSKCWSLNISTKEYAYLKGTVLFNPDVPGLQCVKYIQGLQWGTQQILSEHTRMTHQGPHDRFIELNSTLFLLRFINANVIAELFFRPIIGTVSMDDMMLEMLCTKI
hcDAF-12 act: activators of H. contortus DAF-12 nuclear receptor; HEK293 hcDAF-12 lit1-tk-luc reporter, luminescence; 0% DMSO, 100% Δ7-dafachronic acid; activation, % at 6.8 µM; actives 1.4% (n = 370,000); AID 652067;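 active = activation above the mean of all tested compounds plus 3 SD, cut at about 5.5% in these data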
AHR act: activates the human aryl hydrocarbon receptor. actives 2.5% (n = 320,000). AHR-responsive luciferase reporter cells, luminescence. P35869. activation, % at 5 µM. AID 2796; in the data active = activation above about 47%
hgDAF12 agonist: hgDAF-12 agonism, primary luciferase screen; HEK293 GAL4-hgDAF12 UAS-luciferase reporter, agonist luminescence; normalized to butyrate control; activation, % at 6.8 µM; actives 1.8% (n = 370,000); AID 687014;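 active = activation above a cutoff set at the mean of all screened compounds plus 3 SD, cut at about 10% in these data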
ssDAF12 agonist: S. stercoralis DAF-12 activation, primary screen; HEK293 ssDAF-12/GRIP1 lit1-tk-luc reporter, luminescence; % of 3 µM dafachronic acid response; activation, % at 6.8 µM; actives 1% (n = 370,000); AID 652126;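 active = activation above the mean over all tested compounds plus 3 SD, cut at about 0.9% in these data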
Hits are given with their value; 0 = inactive; - = no result given. Shown are actives, neighbours in structure and some others; about 5.7% of the full set was active somewhere.

SMILES	DAX1 inh-1	DAX1 inh-2	hcDAF-12 act	AHR act	hgDAF12 agonist	ssDAF12 agonist
CSc1c2c(nc3ncnn13)CCC2	0	0	0	0	0	0
Cc1ccc(C(=O)CCC(=O)NNC(=O)c2ccccc2O)cc1	0	0	0	0	0	0
Cn1cccc1C(=O)N1CCN(S(=O)(=O)c2ccc([N+](=O)[O-])cc2)CC1	0	-	0	-	0	0
Cc1nc(NC(=O)CSc2nnnn2C)sc1C	0	0	0	0	0	0
Nc1c(C(=O)c2ccc(Cl)cc2)sc2nc3c(cc12)CCC3	0	0	0	53.2	0	0
COc1ccc(-c2csc(-c3cc4ccccc4oc3=N)n2)cc1	0	0	0	50	0	0
O=C(O)c1ccccc1Nc1ccnc(C(F)(F)F)c1	0	0	0	0	0	0
COc1ccccc1C(=O)Nc1nc2cc3c(cc2s1)OCCO3	-	0	-	0	-	-
CCN1CCN(c2nnc(-c3ccccc3)c3ccccc23)CC1	0	0	0	0	0	0
Cc1ccc(O)c(N=NC2=C(O)CC(C)(C)CC2=O)c1	0	0	0	0	0	0
Cc1ccc(-c2nc3ccc(Cl)cn3c2Cc2ccsc2)cc1	4.2	-	0	-	13	0
O=C1C(C=NCCCn2ccnc2)=C(O)c2ccccc21	0	0	0	48	0	0
COc1ccc(CN(C)C(=O)c2cccc(S(=O)(=O)N3CCc4ccccc43)c2)c(OC)c1	0	0	0	0	0	0
NC(=O)C1CCCN(Cc2c(C(=O)N3CCc4ccccc4C3)nc3ccc(Cl)cn23)C1 (stereo not drawn)	0	0	0	0	0	0
COc1ccccc1/C=C(/CC(=O)NCc1ccc2c(c1)OCO2)c1nc2ccccc2s1	0	0	0	81	0	0
CN(C)CCN1CC(O)=C(c2nc3ccccc3s2)C1=N	0	4.8	0	0	0	0
CC(Oc1ccc(Cl)cc1Cl)C(=O)NNC(=O)c1ccncc1 (stereo not drawn)	0	4.8	0	0	0	0
CCn1c(CNC(=O)Cc2ccc(OC)cc2)nnc1SCC(=O)NC1CCCCC1	0	0	0	0	0	1.0
C=C(C)CSc1nnc(-c2cc(-c3ccccc3)n[nH]2)n1N	0	-	0	-	0	0
COc1ccccc1CNC(=O)CSc1ccsc1[N+](=O)[O-]	0	0	0	0	11	0
CC1=C(C(=O)N2CCCCCC2)CC(CC(=O)NCc2cccc3ccccc23)C(=O)N1CCC1=CCCCC1 (stereo not drawn)	0	-	0	-	0	0
O=C(Cn1c(=S)[nH]c2ncccc2c1=O)NCCc1ccccc1	0	-	0	57	0	0
Fc1ccc(-c2ccc3c(n2)CCCN3Cc2ccccn2)cc1	3.8	-	0	-	0	0
O=C(/C(=C/c1ccc(Cl)cc1)c1nc2ccccc2[nH]1)c1cccs1	-	0	-	58	-	-
CC(=O)Nc1cccc(Nc2nc(-c3ccccc3)nc3ccccc23)c1	0	0	0	62	0	0
SMILES	DAX1 inh-1	DAX1 inh-2	hcDAF-12 act	AHR act	hgDAF12 agonist	ssDAF12 agonist
c1cc2cc(-c3c(-c4ccc5c(c4)OCO5)noc3-c3ccsc3)ccc2[nH]1	0	0	0	49	0	0
CC(C)(C)Cc1c(-c2cccc(Cl)c2)nc2ccc(Br)cn12	0	-	0	-	0	2.1
CNc1cnc(-c2ccc(F)c(F)c2F)cn1	3.8	-	0	-	12	0
Cc1ccc(NCC(=O)N/N=C\c2ccc[nH]2)cc1	0	-	0	61.8	0	0
Cn1c(=O)oc2cc(S(=O)(=O)N3CCN(c4ccccc4)CC3)ccc21	0	0	0	0	0	2.6
O=C(N/N=C/c1oc(O)c2ccccc12)c1ccccc1O	0	0	0	0	0	0
Cc1ccc(-n2nnnc2SCC(=O)Nc2ccc3c(c2)OCCO3)cc1C	0	0	0	0	0	0
COc1ccc(C)cc1NC(=O)c1ccc(OC(F)F)cc1	0	0	0	70	0	0
Nc1nc(Br)c2c(F)cccc2c1-c1ccccc1	0	0	0	0	0	0
O=C(NNC(=S)Nc1ccc(Cl)cc1)c1ccccc1OC(F)F	0	0	0	104	0	0
CC(=O)c1cccc(Nc2nc(-c3sc(N)nc3C)cs2)c1	0	0	0	49	0	0
Brc1ccc(-c2nnc(-c3ccco3)o2)cc1	0	0	0	0	0	0
CC(C)Cc1nnc(NC(=O)CCC(=O)N2CCN(c3ccc(Cl)cc3)CC2)s1	0	0	0	0	0	0
CC(C)C[C@@H]1COc2cc(NCCCN3CCOCC3)ccc2S(=O)(=O)N1	0	-	0	-	0	0
O=C(Cc1ccc2c(c1)CCCC2)Nc1ccc2ccccc2c1	0	0	5.7	0	0	0
Cc1coc2cc3oc(=O)c(CCC(=O)NCC(=O)O)c(C)c3cc12	0	6.1	0	-	0	0
c1cnc2nc(-c3ccc4c(c3)OCO4)cn2c1	4.1	0	0	64	13	0
CN(c1ccc(OCC(=O)OCC(=O)NC2CCCC2)cc1)S(=O)(=O)c1ccc2ccccc2c1	0	0	0	0	0	1.2
CCCCCCC(=O)Nc1nc(C)c(-c2csc(Nc3cc(OC)ccc3OC)n2)s1	0	0	0	67.5	0	0
CC1(C)CC(=O)/C(=N/Nc2ccc(Cl)cc2)CO1	0	4.5	0	0	11.0	0
COc1ccc(/C=N/Nc2ncc(C(F)(F)F)cc2Cl)cc1OC	0	0	0	0	0	0
COc1cc2cnc(-c3ccsc3)c(-c3ccc(F)cc3)c2cc1OC	0	0	0	0	0	0
O=C(Cc1c[nH]c2ccccc12)Nc1ccc(Nc2cccnc2)c(-c2ccc(-c3ccccc3)cc2F)c1	0	-	5.7	-	0	0
Cc1ccc(NC(=O)N2CCC(NC(=O)c3cccc(F)c3)CC2)cc1	0	0	0	0	0	0
O=C(Nc1ncc(Cc2ccccc2Cl)s1)C1CCCO1 (stereo not drawn)	0	0	0	0	12	0
CCCCc1nc2cc(C(=O)N3CCCCC3CC(=O)OCC)ccc2o1 (stereo not drawn)	0	0	0	0	0	0
O=C(Nc1ccccc1Cl)OCC#CCOC(=O)Nc1ccccc1Cl	0	0	0	-	0	0
COc1ccc(C(=O)NNC(=O)c2cc3ccccc3cc2O)cc1	0	0	0	0	0	0
